# From PubChem BioAssay
# Only some compounds are listed: those with a hit (about 5.2% of all), similar ones and a draw of the others.
# Tau ThT inhib: blocks human tau fibril formation measured by thioflavin T; P10636; recombinant tau K18 P301L, heparin-induced fibrillization, ThT fluorescence; Potency, µM (highest dose often 57.4 µM), for inactives: at the top dose activity, negative = inhibition, hits mostly inhibitors; 2.1% of 270,000 active; AID 1460; further: potency means the concentration at half of the fitted maximal effect; nearly all actives have a fitted effect of over 55% in size
# Target sequence (P10636 561-689 P618L limits assumed): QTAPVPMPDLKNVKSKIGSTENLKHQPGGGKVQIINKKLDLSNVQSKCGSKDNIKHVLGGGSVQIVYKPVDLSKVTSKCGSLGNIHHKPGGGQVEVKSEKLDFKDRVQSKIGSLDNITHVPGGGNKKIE
#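 Using a mix of unlabeled (15 uM) and Alexa 594-labeled (0.24 uM) tau K18 P301L, heparin-triggered fibrillization over 6 hr at 37 C was scored by ThT fluorescence.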
# Coupling enz: coupling enzyme interference in Giardia aldolase counter-screen; coupling enzyme system counterscreen, AmpLite Red fluorescence; activity change, negative = inhibition, % at 58.2 µM, hits read low; 0.67% of 290,000 active; AID 2472; in the data active means activity change below about -30%
#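 Fluorescence at 525 nm excitation and 598 nm emission measured inhibition of the coupled detection system without aldolase. Compounds (at 57.5 uM final) were preincubated 10 min at room temperature with coupling enzyme reagent before a 20 min substrate/AmpLite Red step.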
# Sfp inh: Sfp phosphopantetheinyl transferase inhibition; 3.5% of 310,000 active; Potency, µM, for inactives: largest response in the series, negative = inhibition, hits mostly inhibitors; Biochemical Sfp PPTase activity, qHTS;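 further: the enzyme is Sfp with the accession as filed and its product quenches rhodamine fluorescence; potency means the concentration at half of the fitted maximal effect; 0% = enzyme reaction without inhibitor and -100% = no enzyme wells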
#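 Reaction rates are the 30-min fluorescence difference (ex 525, em 598 nm) in wells containing 15 nM Sfp, 5 uM rhodamine-CoA and 12.5 uM BHQ-2-YbbR at pH 7.6 with 10 mM MgCl2.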
# Tau fibril FP: inhibitors of human tau fibril formation; K18 P301L tau heparin fibrillization, Alexa594 FP, 6 h; Potency, µM (titrated, usually from 57.7 µM), for the others: at the top dose activity, negative = inhibition, actives largely listed as inhibitors; 0.39% of 280,000 active; AID 1468; further: potency means the concentration at half of the fitted maximal effect; nearly all actives have a fitted effect of over 55% in size
#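 Heparin (20 uM) drove fibril formation of recombinant tau K18 P301L, 15 uM unlabeled with 0.24 uM Alexa 594 label, for 6 hr at 37 C in 100 mM sodium acetate pH 7. Fluorescence polarization (555/632 nm) read 1 hr after 30 uM ThT.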
# Tau fluor cs: counter-screen for tau fibril formation inhibitors; tau K18 P301L (four-repeat tau fragment) Alexa594 fluorescence, heparin fibrillization; Potency, µM (top dose mostly 57.7 µM), for inactives: at the top dose activity change, negative = decrease; 0.93% of 280,000 active; AID 1463; further: potency means the concentration at half of the fitted maximal effect; nearly all actives have a fitted effect of over 55% in size
#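 Human K18 P301L tau (15 uM unlabeled plus 0.24 uM Alexa 594-labeled, final) in 100 mM sodium acetate pH 7 was mixed with compound and 20 uM heparin and incubated 6 hr at 37 C.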
# * marks the source's active call; other numbers are inactive results; u = inconclusive; x = no result given; ! = repeats disagree; [ ] = remark or other dose. Unless noted, the call rests on the fitted dose curve; in most records, active means well fitted curve in the direction sought with a large enough effect; inconclusive means small, poorly fitted or top-dose-only effect, or another doubt; inactive means no such curve, though single readings can be large; an effect the other way counts as inactive or inconclusive. Unless noted, on the % scale 0 is the no-effect control and ±100 the full control effect.
SMILES,Tau ThT inhib,Coupling enz,Sfp inh,Tau fibril FP,Tau fluor cs
Fc1ccc(/C=N/n2cnn(Cc3ccccc3Cl)c2=S)cc1,-6%,-2,50µM*,-14%,-27%
CCOC(=O)N1CCc2c(sc3c2c(=O)n(Cc2ccccc2)c(=O)n3Cc2c(F)cccc2Cl)C1,-8%,x,x,2%,-14%
Oc1c(C=Nc2ccccc2)sc(=S)n1Cc1ccccc1,0%,-4,24%,-13%,u
Cc1ccc(C(=O)c2coc3c2C(=O)C(=O)c2ccccc2-3)cc1,2.2µM*,-79*,45µM*,u,u
COc1cccc(-c2cc(NCc3cccs3)ncn2)c1,-13%,1,-20%,-12%,-23%
O=C(CCC(=O)N1CC2CCCN2c2ccccc21)NCc1ccccc1F (stereo not drawn),-8%,x,x,-10%,-17%
CC(C)OC(=O)c1c(NC(=O)c2cccc(C(F)(F)F)c2)sc2c1CCCC2,-3%,x,x,-4%,-11%
COC(=O)c1ccccc1-c1ccc(/C=N/Nc2nc(N3CCCC3)nc(N3CCCC3)n2)o1,u,2,-10%,19%,u
CC1CCN(c2nc3ccccc3nc2SCC(=O)Nc2ccccc2C(C)C)CC1,-7%,x,x,3%,-1%
Cc1cc(-c2ccc(S(=O)(=O)Nc3ccc(Br)c(C)c3)s2)on1,13%,x,x,u,u
Oc1c(C(c2ccco2)N2CCOCC2)sc2ncnn12 (stereo not drawn),u,-8,40µM*,-11%,-15%
C=CC1=C2C=C(C3CC3)N(C3CCCCC3)C=C2C(=O)C(C)(OC(=O)c2ccco2)C1=O (stereo not drawn),-12%[11.5 µM],-43*,-4%,-12%[11.6 µM],-8%[11.6 µM]
N#CC1=C(N)SC(N)=C(C#N)C1c1c(Cl)cccc1Cl,u,-51*,7.1µM*,-9%,-18%
C/C(=N/NC(=O)c1cnccn1)c1ccncc1,-2%,3,-5%,7%,-5%
Cc1ccc(C(=O)NC(=S)Nc2cccc3nsnc23)cc1,13µM*,-29,14µM*,u,-22%
C/C=C\C1=C(CO)C(=O)[C@@H]2OC2C1=O (stereo partly drawn),3.5µM*,-21,3.2µM*,u,u
CCOC(=O)C(C)Sc1nc(-c2ccccn2)ncc1OC (stereo not drawn),-9%,-8,35µM*,-5%,-2%
O=C(Nc1ccccc1Cl)C(Cl)C(=O)c1ccccc1 (stereo not drawn),-2%,2,13%,0%,5%
Cc1c(NC(=O)Cc2ccc(F)cc2)cccc1-c1nc2cccnc2s1,8%,x,x,u,20µM*[quencher]
C=Cc1c(C)c2cc3nc(cc4[nH]c(cc5nc(cc1[nH]2)C(C)=C5CCC(=O)O)c(CCC(=O)OC)c4C)[C@@]1(C)C3=CC=C(C(=O)OC)[C@H]1C(=O)OC (tested in a mixture with another compound),x,-8,u,x,x
FC(F)(F)c1ccccc1/C=N/Nc1ccccn1,-7%,1,79µM*,-13%,-13%
Cc1cccc(CNc2ccnc(-c3ccccc3C(F)(F)F)n2)c1,x,-1,3%,x,x
O=C(N/N=C\c1ccc([N+](=O)[O-])s1)c1cncc(Br)c1,14µM*,0,-9%,13%,u
CNc1ccc(Br)cc(C(=O)/C=C/c2cccc(Cl)c2Cl)c1=O,7.1µM*,-11,22µM*,u,u
S=C(Nc1cccc(Cl)c1)N(CCCN1CCCC1)Cc1cccn1Cc1ccc(Cl)cc1,u,-1,63µM*,0%,u
SMILES,Tau ThT inhib,Coupling enz,Sfp inh,Tau fibril FP,Tau fluor cs
CCSc1nnc2c(n1)OC(c1sccc1C)N(C(C)=O)c1ccccc1-2 (stereo not drawn),u,x,x,4%,-7%
COc1cc(/C=C/C(=O)c2c(O)cc(C)oc2=O)cc(OC)c1O,28µM*,1,-23%,-14%,u
Cc1sc(NC(=O)c2cccs2)c(C(N)=O)c1C,-19%,0,40µM*,0%,-2%
Nc1ccc(S(=O)(=O)Nc2cnc3ccccc3n2)cc1,-7%,9,9%,-8%,-10%
CC(=O)c1cccc(NC(=O)/C=C/c2ccc([N+](=O)[O-])s2)c1,4µM*,3,11%,u,u
CCn1c(N)c(C(=O)NCc2ccco2)sc1=S,-10%,-10,22µM*,5%,-8%
O=C(Nc1ccc(Cl)cc1)c1ccc2c(c1)N(Cc1ccccc1)C(=O)c1ccccc1S2(=O)=O,5%,x,x,u,u
N#C/C(=C\c1cc(Cl)c(OCc2ccc(Cl)cc2)c(Cl)c1)C(N)=O,u,-2,-1%,-5%,-11%
CCN(c1ccccc1)S(=O)(=O)c1nnc(NC(=O)c2ccccc2)s1,16µM*,x,x,6%,-17%
Cc1nc(-c2coc3c(O)c(O)ccc3c2=O)cs1,u,-11,u,-11%,u
O=c1cc(-c2ccc(O)cc2O)oc2ccccc12,-18%,-1,-3%,5%,-16%
O=C(NC1CCCC1)c1ccc2c(=O)n(Cc3ccccc3)c(SCc3ccc([N+](=O)[O-])cc3)nc2c1,-6%,x,x,2%,-16%
CCc1cc(SC#N)cc(C)c1N,14µM*,0,1%,u,-24%
COc1ccccc1N1CCN(C(=O)c2ccc(Nc3nc4ccccc4n4nnnc34)cc2)CC1,-16%,x,x,1%,u
O=[N+]([O-])c1ccc(N/N=C/c2ccccc2O)cc1,x,-4,-9%,x,x
O=[N+]([O-])c1c(NCCCO)cc(Sc2nc3ccccc3s2)c2nonc12,2.2µM*,0,-4%,-21%,u
Cc1ccc(C(=O)Sc2cccccc2=O)cc1,x,0,50µM*,x,x
O=C(NCCN1CCOCC1)C1(C(F)(F)F)C/C(=C\CCO)CCCO1 (stereo not drawn),x,2,-2%,x,x
COCCNC(=S)Nc1cc(OC)c(OC)cc1C#N,-11%,-14,79µM*,2%,-6%
CN(C)S(=O)(=O)c1ccc(C(=O)Nc2ccc(-n3nncc3-c3ccccc3)cc2)cc1,16%,x,x,-16%,u
COc1ccc(CNC(=O)c2ccc3c(c2)N(Cc2cc(C)ccc2C)C(=O)CS3)cc1,-7%,x,x,-12%,-14%
CN1CCc2c(sc3ncn4nc(-c5ccccc5O)nc4c23)C1,28µM*,0,-3%,u,-26%
CC1(OC(=O)C2CCCC2)C(=O)C=C2C=C(c3ccsc3)N(C3CCCCC3)C=C2C1=O (stereo not drawn),14µM*!,-18,-4%,u,-8%[11.6 µM]
COc1ccc(N2CCN(CC(=O)Nc3cc(C)on3)CC2)cc1,-11%,0,50µM*,3%,-1%
CCCCNc1nc(Oc2ccc(=O)n(-c3ccccc3)n2)nc(N(C)C)n1,0%,x,x,7%,-2%
COC(=O)CCc1sc(Nc2ccccc2)nc1-c1ccc(OC)cc1,u,0,1%,13%,16µM*[quencher]
O=C(Nc1ccncc1)c1ccc(Cl)cc1,x,-3,11%,x,x
